According to publication PMC11062922 (Nature Chemical Biology, 2023):
Like-named read-outs stand apart in the source and are kept apart here.

Key:
Conditions in all cases: read-out: apparent Kd, n = 1
[1] = test system: MAP2K1
[2] = test system: MAP3K5
[3] = test system: MAPK10
[4] = compound concentrations:100 nM and 1000 nM (sheet 'Lestaurtinib' of Supplementary Table 1),run:Lestaurtinib_02584_R2,Plate:MR017
[5] = compound concentrations:100 nM and 1000 nM (sheet 'Lestaurtinib' of Supplementary Table 1),run:Lestaurtinib_02584_R3,Plate:MR017
[6] = compound concentrations:100 nM and 1000 nM (sheet 'Lestaurtinib' of Supplementary Table 1),run:Lestaurtinib_02601_R1,Plate:MR018
[7] = compound concentrations:100 nM and 1000 nM (sheet 'Lestaurtinib' of Supplementary Table 1),run:Lestaurtinib_02606_R1,Plate:MR019
[8] = compound concentrations:100 nM and 1000 nM (sheet 'Lestaurtinib' of Supplementary Table 1),run:Lestaurtinib_02724_R1,Plate:MR021
[9] = compound concentrations:100 nM and 1000 nM (sheet 'Lestaurtinib' of Supplementary Table 1),run:Lestaurtinib_02741_R1,Plate:MR023
[10] = compound concentrations:100 nM and 1000 nM (sheet 'Lestaurtinib' of Supplementary Table 1),run:Lestaurtinib_02765_R3,Plate:MR026
[11] = compound concentrations:100 nM and 1000 nM (sheet 'Lestaurtinib' of Supplementary Table 1),run:Lestaurtinib_02766_R3,Plate:MR027
[12] = compound concentrations:100 nM and 1000 nM (sheet 'Lestaurtinib' of Supplementary Table 1),run:Lestaurtinib_02768_R3,Plate:MR028
[13] = compound concentrations:100 nM and 1000 nM (sheet 'Lestaurtinib' of Supplementary Table 1),run:Lestaurtinib_02795_R2,Plate:MR022
[14] = compound concentrations:100 nM and 1000 nM (sheet 'Lestaurtinib' of Supplementary Table 1),run:Lestaurtinib_03172_R3,Plate:MR031
[15] = compound concentrations:100 nM and 1000 nM (sheet 'Lestaurtinib' of Supplementary Table 1),run:Lestaurtinib_03260_R1,Plate:MR033
[16] = compound concentrations:100 nM and 1000 nM (sheet 'Lestaurtinib' of Supplementary Table 1),run:Lestaurtinib_03260_R3,Plate:MR033
[17] = compound concentrations:100 nM and 1000 nM (sheet 'Lestaurtinib' of Supplementary Table 1),run:Lestaurtinib_02367_R1,Plate:MR003
[18] = compound concentrations:100 nM and 1000 nM (sheet 'Lestaurtinib' of Supplementary Table 1),run:Lestaurtinib_02407_R1,Plate:MR005
[19] = compound concentrations:100 nM and 1000 nM (sheet 'Lestaurtinib' of Supplementary Table 1),run:Lestaurtinib_02407_R2,Plate:MR005
[20] = compound concentrations:100 nM and 1000 nM (sheet 'Lestaurtinib' of Supplementary Table 1),run:Lestaurtinib_02422_R2,Plate:MR006
[21] = compound concentrations:100 nM and 1000 nM (sheet 'Lestaurtinib' of Supplementary Table 1),run:Lestaurtinib_02437_R1,Plate:MR007
[22] = compound concentrations:100 nM and 1000 nM (sheet 'Lestaurtinib' of Supplementary Table 1),run:Lestaurtinib_02437_R2,Plate:MR007
[23] = compound concentrations:100 nM and 1000 nM (sheet 'Lestaurtinib' of Supplementary Table 1),run:Lestaurtinib_02473_R1,Plate:MR010
[24] = compound concentrations:100 nM and 1000 nM (sheet 'Lestaurtinib' of Supplementary Table 1),run:Lestaurtinib_02473_R2,Plate:MR010
[25] = compound concentrations:100 nM and 1000 nM (sheet 'Lestaurtinib' of Supplementary Table 1),run:Lestaurtinib_02473_R3,Plate:MR010

**Q.** Which results are given for Lestaurtinib?
**A.** potency estimated from few doses ([1]; compound concentrations:100 nM and 1000 nM (sheet 'Lestaurtinib' of Supplementary Table 1),run:Lestaurtinib_02577_R3,Plate:MR016): 1750 nM; potency estimated from few doses [1, 4]: 1720 nM; potency estimated from few doses [1, 5]: 1990 nM; potency estimated from few doses [1, 6]: 876 nM; potency estimated from few doses [1, 7]: 884 nM; potency estimated from few doses [1, 8]: 1600 nM; potency estimated from few doses ([1]; compound concentrations:100 nM and 1000 nM (sheet 'Lestaurtinib' of Supplementary Table 1),run:Lestaurtinib_02724_R2,Plate:MR021): 2070 nM; potency estimated from few doses ([1]; compound concentrations:100 nM and 1000 nM (sheet 'Lestaurtinib' of Supplementary Table 1),run:Lestaurtinib_02724_R3,Plate:MR021): 1610 nM; potency estimated from few doses [1, 9]: 2060 nM; potency estimated from few doses ([1]; compound concentrations:100 nM and 1000 nM (sheet 'Lestaurtinib' of Supplementary Table 1),run:Lestaurtinib_02741_R3,Plate:MR023): 1320 nM; potency estimated from few doses ([1]; compound concentrations:100 nM and 1000 nM (sheet 'Lestaurtinib' of Supplementary Table 1),run:Lestaurtinib_02748_R1,Plate:MR024): 1440 nM; potency estimated from few doses ([1]; compound concentrations:100 nM and 1000 nM (sheet 'Lestaurtinib' of Supplementary Table 1),run:Lestaurtinib_02748_R3,Plate:MR024): 1400 nM; potency estimated from few doses ([1]; compound concentrations:100 nM and 1000 nM (sheet 'Lestaurtinib' of Supplementary Table 1),run:Lestaurtinib_02752_R2,Plate:MR025): 1510 nM; potency estimated from few doses ([1]; compound concentrations:100 nM and 1000 nM (sheet 'Lestaurtinib' of Supplementary Table 1),run:Lestaurtinib_02765_R2,Plate:MR026): 1620 nM; potency estimated from few doses [1, 10]: 1670 nM; potency estimated from few doses ([1]; compound concentrations:100 nM and 1000 nM (sheet 'Lestaurtinib' of Supplementary Table 1),run:Lestaurtinib_02766_R1,Plate:MR027): 964 nM; potency estimated from few doses [1, 11]: 1540 nM; potency estimated from few doses [1, 12]: 2210 nM; potency estimated from few doses [1, 13]: 771 nM; potency estimated from few doses ([1]; compound concentrations:100 nM and 1000 nM (sheet 'Lestaurtinib' of Supplementary Table 1),run:Lestaurtinib_02802_R1,Plate:MR029): 1900 nM; potency estimated from few doses ([1]; compound concentrations:100 nM and 1000 nM (sheet 'Lestaurtinib' of Supplementary Table 1),run:Lestaurtinib_02896_R1,Plate:MR030): 803 nM; potency estimated from few doses [1, 14]: 823 nM; potency estimated from few doses ([1]; compound concentrations:100 nM and 1000 nM (sheet 'Lestaurtinib' of Supplementary Table 1),run:Lestaurtinib_03252_R1,Plate:MR032): 1540 nM; potency estimated from few doses [1, 15]: 1210 nM; potency estimated from few doses [1, 16]: 2310 nM; potency estimated from few doses ([2]; compound concentrations:100 nM and 1000 nM (sheet 'Lestaurtinib' of Supplementary Table 1),run:Lestaurtinib_02364_R1,Plate:MR002): 938 nM; potency estimated from few doses [2, 17]: 1240 nM; potency estimated from few doses ([2]; compound concentrations:100 nM and 1000 nM (sheet 'Lestaurtinib' of Supplementary Table 1),run:Lestaurtinib_02381_R1,Plate:MR004): 987 nM; potency estimated from few doses ([2]; compound concentrations:100 nM and 1000 nM (sheet 'Lestaurtinib' of Supplementary Table 1),run:Lestaurtinib_02381_R2,Plate:MR004): 926 nM; potency estimated from few doses ([2]; compound concentrations:100 nM and 1000 nM (sheet 'Lestaurtinib' of Supplementary Table 1),run:Lestaurtinib_02381_R3,Plate:MR004): 826 nM; potency estimated from few doses [2, 18]: 1600 nM; potency estimated from few doses [2, 19]: 1350 nM; potency estimated from few doses [2, 20]: 1150 nM; potency estimated from few doses [2, 21]: 1460 nM; potency estimated from few doses [2, 22]: 983 nM; potency estimated from few doses ([2]; compound concentrations:100 nM and 1000 nM (sheet 'Lestaurtinib' of Supplementary Table 1),run:Lestaurtinib_02438_R2,Plate:MR008): 1370 nM; potency estimated from few doses ([2]; compound concentrations:100 nM and 1000 nM (sheet 'Lestaurtinib' of Supplementary Table 1),run:Lestaurtinib_02438_R3,Plate:MR008): 1530 nM; potency estimated from few doses ([2]; compound concentrations:100 nM and 1000 nM (sheet 'Lestaurtinib' of Supplementary Table 1),run:Lestaurtinib_02443_R1,Plate:MR009): 1310 nM; potency estimated from few doses ([2]; compound concentrations:100 nM and 1000 nM (sheet 'Lestaurtinib' of Supplementary Table 1),run:Lestaurtinib_02443_R2,Plate:MR009): 1410 nM; potency estimated from few doses [2, 23]: 969 nM; potency estimated from few doses [2, 24]: 1430 nM; potency estimated from few doses [2, 25]: 858 nM; potency estimated from few doses ([2]; compound concentrations:100 nM and 1000 nM (sheet 'Lestaurtinib' of Supplementary Table 1),run:Lestaurtinib_02482_R1,Plate:MR011): 1460 nM; potency estimated from few doses ([2]; compound concentrations:100 nM and 1000 nM (sheet 'Lestaurtinib' of Supplementary Table 1),run:Lestaurtinib_02482_R2,Plate:MR011): 1890 nM; potency estimated from few doses ([2]; compound concentrations:100 nM and 1000 nM (sheet 'Lestaurtinib' of Supplementary Table 1),run:Lestaurtinib_02487_R1,Plate:MR012): 1210 nM; potency estimated from few doses ([2]; compound concentrations:100 nM and 1000 nM (sheet 'Lestaurtinib' of Supplementary Table 1),run:Lestaurtinib_02566_R1,Plate:MR014): 946 nM; potency estimated from few doses ([2]; compound concentrations:100 nM and 1000 nM (sheet 'Lestaurtinib' of Supplementary Table 1),run:Lestaurtinib_02572_R3,Plate:MR015): 1620 nM; potency estimated from few doses ([2]; compound concentrations:100 nM and 1000 nM (sheet 'Lestaurtinib' of Supplementary Table 1),run:Lestaurtinib_02577_R1,Plate:MR016): 1360 nM; potency estimated from few doses [2, 4]: 1300 nM; potency estimated from few doses [2, 5]: 1360 nM; potency estimated from few doses [2, 6]: 1700 nM; potency estimated from few doses ([2]; compound concentrations:100 nM and 1000 nM (sheet 'Lestaurtinib' of Supplementary Table 1),run:Lestaurtinib_02601_R2,Plate:MR018): 1460 nM; potency estimated from few doses [2, 7]: 1440 nM; potency estimated from few doses ([2]; compound concentrations:100 nM and 1000 nM (sheet 'Lestaurtinib' of Supplementary Table 1),run:Lestaurtinib_02606_R3,Plate:MR019): 1350 nM; potency estimated from few doses ([2]; compound concentrations:100 nM and 1000 nM (sheet 'Lestaurtinib' of Supplementary Table 1),run:Lestaurtinib_02624_R1,Plate:MR020): 1440 nM; potency estimated from few doses ([2]; compound concentrations:100 nM and 1000 nM (sheet 'Lestaurtinib' of Supplementary Table 1),run:Lestaurtinib_02624_R2,Plate:MR020): 998 nM; potency estimated from few doses [2, 8]: 998 nM; potency estimated from few doses [2, 9]: 916 nM; potency estimated from few doses ([2]; compound concentrations:100 nM and 1000 nM (sheet 'Lestaurtinib' of Supplementary Table 1),run:Lestaurtinib_02765_R1,Plate:MR026): 1490 nM; potency estimated from few doses [2, 10]: 1830 nM; potency estimated from few doses ([2]; compound concentrations:100 nM and 1000 nM (sheet 'Lestaurtinib' of Supplementary Table 1),run:Lestaurtinib_02766_R2,Plate:MR027): 1150 nM; potency estimated from few doses [2, 11]: 942 nM; potency estimated from few doses ([2]; compound concentrations:100 nM and 1000 nM (sheet 'Lestaurtinib' of Supplementary Table 1),run:Lestaurtinib_02768_R1,Plate:MR028): 1150 nM; potency estimated from few doses [2, 12]: 923 nM; potency estimated from few doses [2, 13]: 1340 nM; potency estimated from few doses ([2]; compound concentrations:100 nM and 1000 nM (sheet 'Lestaurtinib' of Supplementary Table 1),run:Lestaurtinib_02802_R3,Plate:MR029): 687 nM; potency estimated from few doses ([2]; compound concentrations:100 nM and 1000 nM (sheet 'Lestaurtinib' of Supplementary Table 1),run:Lestaurtinib_03172_R1,Plate:MR031): 1310 nM; potency estimated from few doses [2, 14]: 1570 nM; potency estimated from few doses [2, 15]: 1750 nM; potency estimated from few doses ([2]; compound concentrations:100 nM and 1000 nM (sheet 'Lestaurtinib' of Supplementary Table 1),run:Lestaurtinib_03260_R2,Plate:MR033): 1460 nM; potency estimated from few doses [2, 16]: 1580 nM; potency estimated from few doses ([3]; compound concentrations:100 nM and 1000 nM (sheet 'Lestaurtinib' of Supplementary Table 1),run:Lestaurtinib_02339_R2,Plate:MR001): 617 nM; potency estimated from few doses ([3]; compound concentrations:100 nM and 1000 nM (sheet 'Lestaurtinib' of Supplementary Table 1),run:Lestaurtinib_02339_R3,Plate:MR001): 1150 nM; potency estimated from few doses ([3]; compound concentrations:100 nM and 1000 nM (sheet 'Lestaurtinib' of Supplementary Table 1),run:Lestaurtinib_02364_R2,Plate:MR002): 618 nM; potency estimated from few doses ([3]; compound concentrations:100 nM and 1000 nM (sheet 'Lestaurtinib' of Supplementary Table 1),run:Lestaurtinib_02364_R3,Plate:MR002): 801 nM; potency estimated from few doses [3, 17]: 1620 nM; potency estimated from few doses ([3]; compound concentrations:100 nM and 1000 nM (sheet 'Lestaurtinib' of Supplementary Table 1),run:Lestaurtinib_02367_R3,Plate:MR003): 623 nM; potency estimated from few doses [3, 18]: 932 nM; potency estimated from few doses [3, 19]: 763 nM; potency estimated from few doses ([3]; compound concentrations:100 nM and 1000 nM (sheet 'Lestaurtinib' of Supplementary Table 1),run:Lestaurtinib_02407_R3,Plate:MR005): 1460 nM; potency estimated from few doses ([3]; compound concentrations:100 nM and 1000 nM (sheet 'Lestaurtinib' of Supplementary Table 1),run:Lestaurtinib_02422_R1,Plate:MR006): 575 nM; potency estimated from few doses [3, 20]: 964 nM; potency estimated from few doses ([3]; compound concentrations:100 nM and 1000 nM (sheet 'Lestaurtinib' of Supplementary Table 1),run:Lestaurtinib_02422_R3,Plate:MR006): 609 nM; potency estimated from few doses [3, 21]: 865 nM; potency estimated from few doses [3, 22]: 838 nM; potency estimated from few doses ([3]; compound concentrations:100 nM and 1000 nM (sheet 'Lestaurtinib' of Supplementary Table 1),run:Lestaurtinib_02443_R3,Plate:MR009): 798 nM; potency estimated from few doses [3, 23]: 970 nM; potency estimated from few doses [3, 24]: 755 nM; potency estimated from few doses [3, 25]: 882 nM
